# In PubChem BioAssay AID1159580 (chemical genetic matrix, 2015):
# Among all 5,500 compounds or so, about 2,000 (36%) were called active. About 18% were inconclusive and are not listed. The list shows a part of the results. A number with no mark means an inactive call. Rule as the data show it: active = normalized growth mostly below about 0.91 (no sharp cut-off); inconclusive = no clear call, values can overlap the other calls; inactive = mostly above about 0.92.
# Assay: chemical genetic growth profiling, strain panel (AID 1159580);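 also: tested at 20 µM; growth read once vehicle control cultures reached saturation at 30 °C; 1 = growth at the plate median or of vehicle wells; lower values mean less growth of the strain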
# Settings: S. cerevisiae deletion strains, growth OD
smiles,measurement,setting,value
C/C(=N/OC(=O)Nc1ccc(Cl)cc1)c1ccc2c(c1)CCO2,normalized growth,"locus YAR019C, strain CDC15, active compounds read low",0.946
same,normalized growth,"locus YBL105C, strain PKC1, active compounds read low",0.95
same,normalized growth,"locus YBR135W, strain CKS1, active compounds read low",0.954
same,normalized growth,"locus YBR136W, strain MEC1, active compounds read low",0.95
same,normalized growth,"locus YBR160W, strain CDC28, active compounds read low",0.943
same,normalized growth,"locus YDL017W, strain CDC7, active compounds read low",0.947
same,normalized growth,"locus YDL028C, strain MPS1, active compounds read low",0.955
same,normalized growth,"locus YDL101C, strain DUN1, active compounds read low",0.948
same,normalized growth,"locus YDL108W, strain KIN28, active compounds read low",0.966
same,normalized growth,"locus YDL132W, strain cdc53, active compounds read low",0.935
same,normalized growth,"locus YDL214C, strain PRR2, active compounds read low",0.868
same,normalized growth,"locus YDR052C, strain DBF4, active compounds read low",0.957
same,normalized growth,"locus YDR054C, strain cdc34, active compounds read low",0.93
same,normalized growth,"locus YDR226W, strain ADK1, active compounds read low",0.949
same,normalized growth,"locus YDR477W, strain SNF1, active compounds read low",0.853
same,normalized growth,"locus YER123W, strain YCK3, active compounds read low",0.858
same,normalized growth,"locus YER133W, strain GLC7, active compounds read low",0.837
same,normalized growth,"locus YFL009W, strain cdc4, active compounds read low",0.949
same,normalized growth,"locus YFL029C, strain CAK1, active compounds read low",0.939
same,normalized growth,"locus YFR003C, strain YPI1, active compounds read low",0.959
same,normalized growth,"locus YFR019W, strain FAB1, active compounds read low",0.93
same,normalized growth,"locus YFR028C, strain CDC14, active compounds read low",0.953
same,normalized growth,"locus YGR040W, strain KSS1, active compounds read low",0.835
same,normalized growth,"locus YGR052W, strain FMP48, active compounds read low",0.908
same,normalized growth,"locus YGR092W, strain DBF2, active compounds read low",0.599
same,normalized growth,"locus YHR030C, strain SLT2, active compounds read low",0.607 (active)
same,normalized growth,"locus YHR079C, strain IRE1, active compounds read low",0.775
same,normalized growth,"locus YHR082C, strain KSP1, active compounds read low",0.838
same,normalized growth,"locus YHR205W, strain SCH9, active compounds read low",0.756
same,normalized growth,"locus YIL147C, strain SLN1, active compounds read low",0.949
same,normalized growth,"locus YJL095W, strain BCK1, active compounds read low",0.69
same,normalized growth,"locus YJL128C, strain PBS2, active compounds read low",0.951
same,normalized growth,"locus YJL157C, strain FAR1, active compounds read low",0.852
same,normalized growth,"locus YJR016C, strain ILV3, active compounds read low",0.938
same,normalized growth,"locus YJR066W, strain TOR1 (second series), active compounds read low",0.745
same,normalized growth,"locus YJR066W, strain TOR1, active compounds read low",0.727
same,normalized growth,"locus YKL048C, strain ELM1, active compounds read low",0.966
same,normalized growth,"locus YKL067W, strain YNK1, active compounds read low",0.891
same,normalized growth,"locus YKL101W, strain HSL1, active compounds read low",0.92
same,normalized growth,"locus YKL193C, strain SDS22, active compounds read low",0.941
same,normalized growth,"locus YKL203C, strain TOR2, active compounds read low",0.85
same,normalized growth,"locus YLR113W, strain HOG1, active compounds read low",0.755 (active)
same,normalized growth,"locus YLR133W, strain CKI1, active compounds read low",0.884
same,normalized growth,"locus YLR403W, strain SFP1, active compounds read low",0.777
same,normalized growth,"locus YML070W, strain DAK1, active compounds read low",0.874
same,normalized growth,"locus YMR001C, strain CDC5, active compounds read low",0.946
same,normalized growth,"locus YMR205C, strain PFK2 (second series), active compounds read low",0.908
same,normalized growth,"locus YMR277W, strain FCP1, active compounds read low",0.949
same,normalized growth,"locus YNL006W, strain LST8, active compounds read low",0.97
same,normalized growth,"locus YNL020C, strain ARK1, active compounds read low",0.873
same,normalized growth,"locus YNL161W, strain CBK1, active compounds read low",0.951
same,normalized growth,"locus YNL183C, strain NPR1, active compounds read low",0.775
same,normalized growth,"locus YNL207W, strain RIO2, active compounds read low",0.936
same,normalized growth,"locus YNL222W, strain SSU72, active compounds read low",0.954
same,normalized growth,"locus YNL307C, strain MCK1 (second series), active compounds read low",0.832
same,normalized growth,"locus YOL078W, strain AVO1, active compounds read low",0.951
same,normalized growth,"locus YOL136C, strain PFK27, active compounds read low",0.864
same,normalized growth,"locus YOR061W, strain CKA2, active compounds read low",0.873
same,normalized growth,"locus YOR119C, strain RIO1, active compounds read low",0.894
same,normalized growth,"locus YOR231W, strain MKK1, active compounds read low",0.808
same,normalized growth,"locus YOR329C, strain SCD5, active compounds read low",0.956
same,normalized growth,"locus YPL031C, strain PHO85, active compounds read low",0.806
same,normalized growth,"locus YPL153C, strain RAD53, active compounds read low",0.846
same,normalized growth,"locus YPL204W, strain HRR25, active compounds read low",0.803
same,normalized growth,"locus YPL209C, strain IPL1, active compounds read low",0.956
same,normalized growth,"locus YPL256C, strain CLN2, active compounds read low",0.853 (active)
same,normalized growth,"locus YPR025C, strain CCL1, active compounds read low",0.955
same,normalized growth,"locus YPR106W, strain ISR1, active compounds read low",0.959
same,normalized growth,"locus YPR111W, strain DBF20, active compounds read low",0.96
same,normalized growth,"strain NNK1, active compounds read low",0.951
same,normalized growth,"strain TSCII, active compounds read low",0.938
